The source of these data is PubChem BioAssay (NCI).

Each structure is given as a SMILES string. Compounds without any hit were thinned out: in the full panel of roughly 83,000, 20% have a hit.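 Step 1: grow cells in 96-well plates. Step 2: add test compound at a single concentration. Step 3: incubate 48 h. Step 4: record percent growth.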 Calls of active or inactive are those of the source. The calls were made as follows: active = growth percent below 10; inactive = the rest.

This experiment has as its system HL-60(TB) leukemia. Briefly: NCI-60 one-dose screen, 48 h (100 = growth as untreated, 0 = no growth, -100 = all killed). The note with it: 10 µM unless noted.
For the compound `Cn1/c(=N/NC(N)=S)ccc2ccccc21`, the growth was 106% (inactive).

Regarding `COc1ccc(-c2nc3sc(C)cn3c2/C=C/C(=O)c2cc(OC)c(OC)c(OC)c2)cc1`, the growth is 55.9% (inactive).

As for `COc1ccc(N(Cc2cc(OC)c(OC)c(OC)c2)C2OC(=O)c3ccccc32)cc1` (stereo not given), the growth is 2.92% (active).

`O=[N+]([O-])c1ccc(N2CCN=N2)cc1`: the growth was 84.4% (inactive).

Take `O=C(N/N=C/c1c(Cl)cccc1Cl)c1cccc(Nc2ccnc(C(F)(F)F)c2)c1`: the growth is 98.3% (inactive).

`CC(=O)OC1Oc2cc(C)c(C)cc2-c2oc(=O)c(-c3cc4ccccc4oc3=O)cc21` (stereo not given): the growth is 93.4% (inactive).

Take `C=C(Cl)[C@@](Cl)(CBr)CC[C@@H](Br)C(C)(C)Cl`: the growth is -68.1% (active).

As to `O=C1C(c2ccccc2)C2C=CC(C2)N1O` (stereo not given), the growth is 93% (inactive).

Regarding `COc1ccc(NC(=O)c2ccccc2-c2ccccc2)c(C(N)=O)c1`, the growth is -17.9% (active).

Consider `CCCCCCNC(=O)c1cc(NCc2cc(O)ccc2O)ccc1O`, for which the growth was -6.21% (active).

With `COc1cc(NC(C)CCCN2C(=O)c3ccccc3C2=O)c2nc(C)ccc2c1OC` (stereo not given), the growth was 69.6% (inactive).

Take `COC12C=C/C(=C(/C(=O)OCCSc3ccnn3C)C(=O)CCCCCCCCC3(OC)C=C/C(=C(/C(=O)OCCSc4ccnn4C)C(=O)CCCCCCCC1)O3)O2`: the growth is -6.91% (active).

Take `CCOC(=O)C(c1ccccc1)N1C(=O)c2ccccc2C1=O` (stereo not given): the growth was 115% (inactive).

In the case of `c1ccc2c[n+](Cc3ccc4ccccc4n3)ccc2c1`, the growth is 74.3% (inactive).

Consider `Cc1cc(C)n(-c2nc(-c3cccs3)c(C#N)c(=O)[nH]2)n1`, for which the growth is 94.4% (inactive).

As to `CCN(CC)CCN1C(=O)c2c(c(C)c3c(oc4ccc(OC)cc43)c2C)C1=O`, the growth was 93.3% (inactive).

Turning to `Cc1cc(N2CCN(CCNc3ccnc4cc(Cl)ccc34)CC2)nc(N2CCOCC2)n1`, the growth is 44.8% (inactive).

Turning to `O=C1N=c2ccccc2=C1c1sc(=S)n(C2CC(=O)N(c3ccc(Cl)cc3)C2=O)c1O` (stereo not given), the growth was 101% (inactive).

With `CSc1ccc(N=C=C(c2ccccc2)c2ccccc2)cc1`, the growth was 79.8% (inactive).

For `COc1ccc(-c2cc(-c3nnc(SC/C(=N\O)c4ccccc4)n3-c3ccccc3)c3ccccc3n2)cc1`, the growth is 94.3% (inactive).

For the compound `C/C(=N\O)[C@@H]1CC[C@]2(CO)CC[C@]3(C)[C@H](CC[C@@H]4[C@@]5(C)CCCNC(C)(C)[C@@H]5CC[C@]43C)[C@@H]12`, the growth is 95.1% (inactive).

For `O=C(CCl)Nc1ccc2c(c1)C(=O)c1ccc(NC(=O)CCl)cc1C2=O`, the growth is -59.7% (active).

On to `Cc1c2cnccc2c(C)c2c1c1cc(C(=O)O)ccc1n2C`, for which the growth is 5.27% (active).

Turning to `O=c1[nH]c(=O)n(C2CC(O)C(CO)O2)cc1CO` (stereo not given), the growth is 107% (inactive).

Regarding `COc1cccc(CNc2c3ccccc3nc3ccccc23)c1`, the growth was 40.9% (inactive).

`Cn1c(=O)c2[nH]c(Cc3ccc4c(c3)OCO4)nc2n(C)c1=O`: the growth is 104% (inactive).

Consider `COC(=O)N[C@H]1CCc2c(Cl)c(OC)c(OC)c(OC)c2-c2ccc(SC)c(=O)cc21`, for which the growth is -42.4% (active).

Take `CN(C)CCOC(=O)Nc1nc2ccc(Sc3ccccc3)cc2[nH]1`: the growth was -6.29% (active).

Regarding `OC(c1ccccc1)(c1ccccc1)C(F)(F)F`, the growth is 77.1% (inactive).

Take `O=[N+]([O-])c1cccc(C(c2ccccc2)c2ccccc2)c1`: the growth was 88.9% (inactive).

`O=C(Nc1ccc(Cl)c(Cl)c1)Nc1c(Oc2ccc(Cl)c(Cl)c2)ccc(Cl)c1S(=O)(=O)O`: the growth was 4.23% (active).

Consider `Cc1ccc(Oc2c(/C=N/NC(=O)Cn3c(=O)sc4ccccc43)c(C)nn2-c2ccccc2)cc1`, for which the growth is 4.2% (active).

With `O=C(CCc1nc2sc3c(c2c(=O)[nH]1)CCC3)NCc1cn(-c2ccccc2)nc1-c1ccccc1`, the growth was 98.7% (inactive).

Regarding `COc1cc(/C=C/C(=O)c2ccc(-n3cc(CN4CCN(c5cc6c(cc5F)c(=O)c(C(=O)O)cn6C5CC5)CC4)nn3)cc2)ccc1O`, the growth is 90.3% (inactive).

`CCN1C(=S)N(CC)C2Nn3c(s/c(=C4\C(=O)N(C)c5ccccc54)c3=O)=NC21` (stereo not given): the growth is 6.45% (active).

Take `COc1ccc(C2(Cl)c3ccccc3N(c3ccccc3)c3ccccc32)cc1`: the growth was -22.3% (active).

For the compound `COC(=O)c1cc(Nc2ccc(O)c3c2C(=O)c2c([N+](=O)[O-])ccc(O)c2C3=O)cc(C(=O)OC)c1`, the growth is 62.3% (inactive).

In the case of `NS(=O)(=O)c1ccc(CCN2C(=O)c3cc(Cl)c(Cl)cc3C2=O)cc1`, the growth was 86.5% (inactive).

Turning to `CC(=O)Nc1ccc(C(=O)Nc2cc(-c3ccccc3)ccc2N)cc1`, the growth is 65.5% (inactive).

As to `CCOc1ccc(/C=N/Nc2cc(C)nc3ccc(Br)cc23)cc1`, the growth is 53.3% (inactive).
